# Experimental data published in PubChem BioAssay AID1239 (SRMLSC, 2008).
# In all, about 190,000 compounds went through this assay and about 3,100 (1.6%) were called active. Cut-off read from the data, not from the text of the source: active = fold change above about 3.3; inconclusive = no clear call, values can overlap the other calls; inactive = below that. For the sample, actives were picked, then their nearest neighbours and some compounds at random.
# Assay: activators of NF-kB expression in neurons, primary screen, cell-based, HTS (AID 1239)
# Conditions: human neuronal cells, NF-kB reporter expression; at 12.5 µM; hits give high values
row,Compound,fold change
1,COc1cc(NC(=S)N2CCCC(C)C2)cc(OC)c1OC (stereo unspecified),1.11 (inactive)
2,CC(C)C(=O)Nc1ccc2oc(=O)ccc2c1,1.14 (inactive)
3,COc1ccc(C(=O)Nc2ccc(S(=O)(=O)NC(C)C)cc2)cc1,1.12 (inactive)
4,S=c1[nH]nc(/C=C/c2ccccc2)o1,1.12 (inactive)
5,Cc1ccc(S(=O)(=O)/N=C(\N)c2ccc(F)cc2)cc1,1.11 (inactive)
6,CC[n+]1c(C)n(-c2ccccc2)c2ccc(NC(C)=O)cc21,0.85 (inactive)
7,CCN(CC(=O)Nc1ccc(Cl)c(S(=O)(=O)N(C)C)c1)Cc1nc2ccccc2c(=O)[nH]1,0.79 (inactive)
8,O=C(CSc1nc2ccc(Nc3nc(N4CCOCC4)nc(N4CCOCC4)n3)cc2s1)NCc1ccco1,1.02 (inactive)
9,O=C(COC(=O)C1CCCCC1)Nc1ccc([N+](=O)[O-])cc1,6.28 (active)
10,O=C(CCC1CCCN(Cc2ccc(O)c(Cl)c2)C1)NCc1ccccc1F (stereo unspecified),1.07 (inactive)
11,COc1ccc(Nc2ncc(F)c(N3CCOCC3)n2)cc1,3.96 (active)
12,CN1c2ccccc2-c2nc3ccccc3n2C1c1ccco1 (stereo unspecified),1.03 (inactive)
13,O=C(NCc1ccccc1)[C@H]1C[C@@H]1[C@H](NP(=O)(c1ccccc1)c1ccccc1)c1ccccc1,0.77 (inactive)
14,Cc1ccc(NC(=S)NC(=O)c2ccc(-c3ccccc3)cc2)c(C)c1,1.18 (inactive)
15,Cc1nc(-c2ccc(NC(=O)c3cccs3)cc2)cs1,5.59 (active)
16,COc1ccc(C)cc1NC(=O)CSc1ccc(Cl)cc1,1.29 (inactive)
17,COc1cc2c(cc1OC)CN(C(=O)c1ccc(S(=O)(=O)N3CCCCCC3)cc1)CC2,0.87 (inactive)
18,COC(=O)[C@H](C)[C@H]1C[C@]1(C)[C@H](NC(=O)OCc1ccccc1)c1ccccc1,0.97 (inactive)
19,CC(C)CCC(C)NC(=O)c1ccc2nccnc2c1 (stereo unspecified),1.64 (inactive)
20,CCCOc1ccc2c3c(c(=O)oc2c1OCCC)CCC3,5.55 (active)
21,O=C(CSCc1ccccc1)N1CCc2ccccc21,5.86 (active)
22,C/C(=N/OC(=O)c1c(-c2c(F)cccc2Cl)noc1C)c1cnccn1,1.2 (inactive)
23,C/C(=N\OCC(=O)Nc1ccc(Br)cc1)c1cccs1,1.23 (inactive)
24,O=C(/C=C/c1ccc(N2CCOCC2)cc1)c1ccccc1,4.09 (active)
25,O=C(Nc1ccc(Cl)cn1)c1ccc2c(c1)OCCO2,5.18 (active)
26,Cc1ccc(N2CCN(C3=NC(=O)/C(=C\c4cccs4)S3)CC2)cc1,1.27 (inactive)

row,Compound,fold change
1,CNC(=S)Nc1ccc([N+](=O)[O-])cc1,1.13 (inactive)
2,COc1ccc2c3c(c(=O)oc2c1OCC(=O)C(C)(C)C)CCCC3,1.12 (inactive)
3,CCOC(=O)CSc1ccccn1,0.99 (inactive)
4,CCOc1cccc(/C=C/c2ccc3ccccc3n2)c1OC(C)=O,4.82 (active)
5,COc1ccccc1N(C)S(=O)(=O)c1ccc(Cl)c(C(=O)N2CCC(C(N)=O)CC2)c1,1.12 (inactive)
6,CSc1ccc(/C=N\NC(=O)COc2ccc(Cl)cc2Br)cc1,1.51 (inactive)
7,O=C(Nc1ccc(Cl)cn1)Nc1cccs1,1.65 (inactive)
8,O=C(N/N=C/C=C/c1ccco1)c1cccs1,1.09 (inactive)
9,CCN1C(=O)/C(=c2\s/c(=C3\Sc4ccccc4N3C)c(=O)n2C)N(C)C1=S,1.16 (inactive)
10,CC1(C)CC(=O)CC2(C1)NCC(c1ccccc1Cl)c1c2[nH]c2ccccc12 (stereo unspecified),0.75 (inactive)
11,CCc1ccc2c(c1)C1(NN=C(c3ccccc3)S1)C(=O)N2 (stereo unspecified),4.48 (active)
12,COc1ccc(S(=O)(=O)N2CCCCCC2)cc1C(=O)OCC(=O)Nc1cc(C)on1,0.91 (inactive)
13,Cc1cccc(-n2c(C)cc(/C=N\NC(=O)c3cccs3)c2C)c1,0.9 (inactive)
14,C=CCN(Cc1nc(-c2cc(OC)c3c(c2)OCO3)oc1C)C1CCS(=O)(=O)C1 (stereo unspecified),1.14 (inactive)
15,Cc1ccccc1Nc1nc(N)nc(CSc2nnc3ccccn23)n1,1.69 (inactive)
16,O=C(Nc1nc(-c2ccncc2)cs1)C1COc2ccccc2O1 (stereo unspecified),1.25 (inactive)
17,N/C(=N\OC(=O)Cc1ccccc1[N+](=O)[O-])c1ccc(Br)cc1,1.12 (inactive)
18,CC(C)(C)OC(=O)N/N=C/c1cn(-c2ccccc2)nc1-c1cccnc1,0.46 (inactive)
19,CCCOc1ccc(C(=O)NCCc2ccccc2)cc1,6.46 (active)
20,O=C(O)c1ccc(NC(=O)c2cccs2)cc1,1.13 (inactive)
21,N#CC1=C(N)Oc2[nH]c(=S)[nH]c(=O)c2C12C(=O)Nc1ccccc12 (stereo unspecified),1.09 (inactive)
22,CCOc1ccc(-c2nnc(-c3ccco3)o2)cc1,2.85 (inactive)
23,O=C(O)CCn1c(SCc2cc(=O)n3ccccc3n2)nc2ccsc2c1=O,1.78 (inactive)
24,COC(=O)c1sccc1NC(=O)c1csc2c1CCCC2,1.41 (inactive)
25,Cc1ccc(-c2csc(NNC(=O)c3ccccc3)n2)cc1,0.64 (inactive)
26,Cc1ccc(S(=O)(=O)N(C)C)cc1NC(=O)c1ccccc1Br,1.05 (inactive)

row,Compound,fold change
1,CC(=O)Nc1ccc(CN2CCN(Cc3ccc(F)c(F)c3)C(CCO)C2)cc1 (stereo unspecified),1.18 (inactive)
2,O=C(Nc1ccc(F)cc1)N1CCN(c2ccc(F)cc2)CC1,1.12 (inactive)
3,Cc1nc2ccc(NC(=O)C(F)(F)F)cc2o1,0.91 (inactive)
4,Brc1ccc(-c2nnc(-c3ccccc3)o2)o1,3.89 (active)
5,CN(C)CCCN1C(=O)CSC1c1ccc([N+](=O)[O-])cc1 (stereo unspecified),1.03 (inactive)
6,Cc1ccnc(Nc2nc3ccccc3s2)n1,4.25 (active)
7,COCCOC(=O)C1=C(C)NC(=O)CC1c1cc2c(cc1Br)OCO2 (stereo unspecified),0.99 (inactive)
8,CC(CNC(=O)c1ccc(N)cc1)NC(=O)c1ccc(N)cc1 (stereo unspecified),1.46 (inactive)
9,CN(C)CCOc1cccc(Br)c1,1.12 (inactive)
10,Cc1nc2sc(C(=O)c3ccccc3)c(N)c2c2c1CCCC2,1.93 (inactive)
11,COc1ccc(N(C)S(=O)(=O)c2cccc3nsnc23)cc1,1.25 (inactive)
12,CCN1CCN(Cc2nc3c(c(=O)n(C)c(=O)n3C)n2CC(=O)c2ccccc2)CC1,2.25 (inactive)
13,Fc1ccc2nc(Nc3nc4c(s3)CCCC4)sc2c1,3.04 (inactive)
14,CN1CCN(C(c2cc3cc4c(cc3[nH]c2=O)OCCO4)c2nnnn2C2CCCC2)CC1 (stereo unspecified),1.27 (inactive)
15,CNc1nc2c(C)cccn2c(=O)c1C=Nc1ccc(OC)cc1,1.61 (inactive)
16,O=C(Nc1ccccc1)Nc1nc2ccccc2s1,8.18 (active)
17,O=C(Nc1ccc2nccnc2c1)c1ccco1,1.46 (inactive)
18,O=C(Nc1ccc(Oc2ccccc2)cc1)c1ccco1,4.89 (active)
19,Cc1nonc1NC(=O)CSc1nc2ccccc2cc1C#N,1.83 (inactive)
20,O=C(Cc1ccc([N+](=O)[O-])cc1)N/N=C/c1ccco1,1.05 (inactive)
21,N/C(Cc1ccc([N+](=O)[O-])cc1)=N\OC(=O)C1CCCCC1,1.13 (inactive)
22,CCOC(=O)CCNC(=O)N1CCCC(C(=O)c2ccccc2SC)C1 (stereo unspecified),1 (inactive)
23,CCC(C)(NC(=O)c1ccccn1)C(=O)NC1CCCCC1 (stereo unspecified),1.15 (inactive)
24,O=C(NCCOc1ccccc1)c1ccccc1,4.39 (active)
25,Cn1cc([N+](=O)[O-])c(C(=O)Nc2cnn(Cc3ccc(F)cc3)c2)n1,0.64 (inactive)
26,COc1cccc(/C=C/c2ccc3ccccc3n2)c1OC(C)=O,3.13 (inactive)

row,Compound,fold change
1,CCn1c(SCc2ccc(C)cc2)nnc1-c1nn(-c2ccccc2)ccc1=O,1.19 (inactive)
2,Cc1ccnc(NC(=O)c2ccc(NC(=O)c3ccco3)cc2)c1,1.64 (inactive)
3,Cn1nc(C(F)(F)F)c2cc(C(=O)N3CCOCC3)sc21,0.92 (inactive)
4,O=C(NCc1cccnc1)c1cccc(-c2cc3ccccc3oc2=O)c1,0.93 (inactive)
5,Nc1ccc(C(=O)NCc2ccccc2)cc1,1 (inactive)
6,COc1ccccc1C1C2=C(COC2=O)Nc2cc3c(cc21)OCO3 (stereo unspecified),1.19 (inactive)
7,CC(C)Cc1cc(C(=O)NCCc2ccccc2)no1,3.27 (inactive)
8,Clc1ccc(-c2nnc(SCc3nc4ccccc4s3)o2)cc1,1.18 (inactive)
9,Cc1ccn(-c2cccc(-n3ccc(C)n3)n2)n1,3.56 (active)
10,CC(C)(C)c1csc(NC2=NS(=O)(=O)c3ccccc32)n1,3.56 (active)
11,COc1ccc(OC)c(/C=C/C(=O)OCC(=O)Nc2ccc3c(c2)OCCO3)c1,1 (inactive)
12,CN1CCC(OC(=O)COc2ccc(Cl)cc2Cl)CC1,1.16 (inactive)
13,NS(=O)(=O)c1cc(C(=O)NCCOc2ccccc2)c(Cl)cc1Cl,0.66 (inactive)
14,CN(C)c1ccnc(Nc2ccc(F)cc2)c1C#N,1.02 (inactive)
15,O=C(Nc1ccccc1)c1cc2ccccc2[nH]1,3.43 (active)
16,CN(NC(=O)c1ccccc1)c1nc2ccccc2nc1C(F)(F)F,1.32 (inactive)
17,Cc1cc(C)c2nc(NC(=O)c3ccc4c(c3)OCO4)sc2c1,1.11 (inactive)
18,CC(C)n1c(=O)[nH]c2cc(C(=O)Nc3ccccc3)ccc21,1.9 (inactive)
19,CCN(CC)C(=O)C(=O)c1cn(CC(=O)NCc2ccc3c(c2)OCO3)c2ccccc12,1.39 (inactive)
20,Cc1cccc(-c2noc(-c3ccc(F)cc3)n2)c1,8.41 (active)
21,O=C(Nc1ccc2nc3n(c(=O)c2c1)CCCCC3)c1ccccc1Cl,1.29 (inactive)
22,COc1ccc(N2CCN(C(=S)Nc3ccc(S(N)(=O)=O)cc3)CC2)cc1,0.85 (inactive)
23,COc1ccc(/C=N/NC(=O)Cn2cc(C(F)(F)F)ccc2=O)cc1,1.07 (inactive)
